Counter-ions that a name gives are not always drawn.
Key:
Conditions in all cases: 20 µM
[1] = system: Salmonella enterica typhimurium; assay: growth AUC normalised to DMSO control (fraction of control); higher = less growth inhibition, active = hit call of the paper
Method in brief: (§1)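 Three biological replicates were carried out, with OD578 read hourly for 24 h. Before inoculation at a starting OD578 of 0.01, pathogens were passaged anaerobically twice; plates were pre-reduced mGAM containing 20 μM compound and 1% DMSO, sealed with breathable membranes, and the Haemophilus parainfluenzae medium carried added hemin and NAD. Area under each growth curve was calculated by the trapezoidal rule up to the exponential-to-stationary transition and normalised to DMSO controls on the same plate.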

Shigella flexneri = assay: as above
Method in brief: as §1

Vibrio cholerae = assay: as above
Method in brief: as §1

[2] = system: Yersinia pseudotuberculosis; assay: as above
Method in brief: as §1

P. vulgatus RND KO = assay: growth AUC normalised to DMSO control (median) (fraction of control); higher = less growth inhibition, active = hit call of the paper
Method in brief: (§2)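 In 96-well plates of mGAM seeded at OD578 0.01, strains that had been passaged twice overnight without oxygen were exposed to approved-drug library compounds at 20 μM with 1% DMSO. Hourly OD578 readings were taken for 24 h in an anaerobic incubator. The trapezoidal-rule area under the curve, with curves truncated at entry into stationary phase, was expressed relative to same-plate vehicle wells as the median of three biological replicates.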

P. vulgatus WT = assay: as above
Method in brief: as §2

[3] = system: S. enterica typhimurium WT; assay: as above
Method in brief: as §2

[4] = system: S. enterica typhimurium tolC KO; assay: as above
Method in brief: as §2

Measured: growth AUC normalised to DMSO control
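Throughout, for growth AUC normalised to DMSO control (median): active when median AUC fell below 0.1.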

C#C[C@]1(O)CC[C@H]2[C@@H]3CCc4cc(O)ccc4[C@H]3CC[C@@]21C [Ethinylestradiol]
inactive: [1] 0.985 | Shigella flexneri 1.02 | Vibrio cholerae 0.996 | [2] 1.03 | P. vulgatus RND KO 0.913 | P. vulgatus WT 0.913 | [3] 0.998 | [4] 0.985

CCCCC(=O)O[C@H]1CC[C@H]2[C@@H]3CCc4cc(O)ccc4[C@H]3CC[C@]12C [Estradiol Valerate]
inactive: [1] 1.05 | Shigella flexneri 1.05 | Vibrio cholerae 1.08 | [2] 1.01 | P. vulgatus RND KO 1 | P. vulgatus WT 1.07 | [3] 0.998 | [4] 1

NS(=O)(=O)c1cc2c(cc1Cl)N=C(CSCc1ccccc1)NS2(=O)=O [Benzthiazide]
inactive: [1] 0.998 | Shigella flexneri 0.958 | Vibrio cholerae 0.947 | [2] 1.01 | P. vulgatus RND KO 0.99 | P. vulgatus WT 0.992 | [3] 1.01 | [4] 0.996

Cc1cc2cc3c(C)cc(=O)oc3c(C)c2o1 [Trioxsalen]
inactive: [1] 0.994 | Shigella flexneri 1.03 | Vibrio cholerae 0.996 | [2] 0.995 | P. vulgatus RND KO 1.03 | P. vulgatus WT 1.02 | [3] 0.996 | [4] 0.955

N=C(N)NCCN1CCCCCCC1 [Guanethidine sulfate]
inactive: [1] 1.01 | Shigella flexneri 0.988 | Vibrio cholerae 1.04 | [2] 1.03 | P. vulgatus RND KO 1.02 | P. vulgatus WT 1.01 | [3] 1.01 | [4] 1.01

COc1ccccc1N1CCN(CC(O)COc2cccc3ccccc23)CC1 (stereo not drawn) [Naftopidil dihydrochloride]
inactive: [1] 1.01 | Shigella flexneri 1 | Vibrio cholerae 0.894 | [2] 0.991 | P. vulgatus RND KO 0.933 | P. vulgatus WT 0.971 | [3] 1.01 | [4] 0.914

CC(=O)OC[C@H]1O[C@@H]([S-])[C@H](OC(C)=O)[C@@H](OC(C)=O)[C@@H]1OC(C)=O.CCP(CC)CC.[Au+] [Auranofin]
active: [1] 0.877 | Vibrio cholerae 0.67 | [2] 0.672 | P. vulgatus RND KO 0.00406
inactive: Shigella flexneri 1.01 | P. vulgatus WT 0.233 | [3] 0.855 | [4] 0.862

Cc1ccccc1N1C(=O)c2cc(S(N)(=O)=O)c(Cl)cc2NC1C (stereo not drawn) [Metolazone]
inactive: [1] 0.994 | Shigella flexneri 0.984 | Vibrio cholerae 0.996 | [2] 0.991 | P. vulgatus RND KO 0.99 | P. vulgatus WT 1 | [3] 1.02 | [4] 0.997

OCCOCCN1CCN(C2=Nc3ccccc3Sc3ccccc32)CC1 [Quetiapine hemifumarate]
inactive: [1] 0.999 | Shigella flexneri 0.978 | Vibrio cholerae 0.991 | [2] 0.981 | P. vulgatus RND KO 0.946 | P. vulgatus WT 0.91 | [3] 1.01 | [4] 0.977

CC(CCc1ccccc1)NCC(O)c1ccc(O)c(C(N)=O)c1 (stereo not drawn) [Labetalol hydrochloride]
inactive: [1] 0.969 | Shigella flexneri 0.945 | Vibrio cholerae 0.972 | [2] 0.988 | P. vulgatus RND KO 1 | P. vulgatus WT 0.988 | [3] 0.99 | [4] 0.986

CC(COc1ccccc1)NC(C)C(O)c1ccc(O)cc1 (stereo not drawn) [Isoxsuprine hydrochloride]
inactive: [1] 0.979 | Shigella flexneri 0.989 | Vibrio cholerae 1 | [2] 0.989 | P. vulgatus RND KO 1.02 | P. vulgatus WT 1.01 | [3] 0.998 | [4] 1

CC(C)[N+](C)(CCOC(=O)C1c2ccccc2Oc2ccccc21)C(C)C [Propantheline bromide]
inactive: [1] 0.974 | Shigella flexneri 0.983 | Vibrio cholerae 0.967 | [2] 1 | P. vulgatus RND KO 0.966 | P. vulgatus WT 0.958 | [3] 1 | [4] 0.981

Nc1ccc(S(N)(=O)=O)cc1 [Sulfanilamide]
inactive: [1] 1.03 | Shigella flexneri 1.04 | Vibrio cholerae 1.05 | [2] 1.01 | P. vulgatus RND KO 1.03 | P. vulgatus WT 1.06 | [3] 0.993 | [4] 1

COc1ccc2[nH]cc(CCNC(C)=O)c2c1 [Melatonin]
inactive: [1] 0.987 | Shigella flexneri 0.972 | Vibrio cholerae 0.997 | [2] 0.992 | P. vulgatus RND KO 0.988 | P. vulgatus WT 1 | [3] 0.996 | [4] 0.996

O=C(Nc1ccc([N+](=O)[O-])cc1Cl)c1cc(Cl)ccc1O [Niclosamide]
inactive: [1] 0.995 | Shigella flexneri 0.983 | [3] 0.992
active: Vibrio cholerae 0.0756 | [2] 0.843 | P. vulgatus RND KO 0.0144 | P. vulgatus WT 0.0167 | [4] 0.00688

CNCCc1ccccn1 [Betahistine mesylate]
inactive: [1] 0.997 | Shigella flexneri 0.976 | Vibrio cholerae 0.985 | [2] 1.01 | P. vulgatus RND KO 1 | P. vulgatus WT 1 | [3] 1.02 | [4] 1.01

CC(Oc1c(Cl)cccc1Cl)C1=NCCN1 (stereo not drawn) [Lofexidine]
inactive: [1] 1.01 | Shigella flexneri 1 | Vibrio cholerae 1.01 | [2] 1.01 | P. vulgatus RND KO 1.02 | P. vulgatus WT 1.03 | [3] 1.02 | [4] 1

CC[C@@H](CO)NCCN[C@@H](CC)CO [Ethambutol dihydrochloride]
inactive: [1] 0.943 | Shigella flexneri 0.976 | Vibrio cholerae 1 | [2] 1.01 | P. vulgatus RND KO 1.01 | P. vulgatus WT 0.998 | [3] 1 | [4] 0.989

CC(=O)OCC(=O)[C@@]1(O)[C@H](C)C[C@H]2[C@@H]3CCC4=CC(=O)C=C[C@]4(C)[C@@]3(F)[C@@H](O)C[C@@]21C [Dexamethasone acetate]
inactive: [1] 1 | Shigella flexneri 1 | Vibrio cholerae 1 | [2] 0.999 | P. vulgatus RND KO 0.993 | P. vulgatus WT 1.02 | [3] 1.01 | [4] 0.998

N[C@@H](Cc1cc(I)c(Oc2ccc(O)c(I)c2)c(I)c1)C(=O)O [Liothyronine]
inactive: [1] 0.985 | Shigella flexneri 0.951 | Vibrio cholerae 0.981 | [2] 0.976 | P. vulgatus RND KO 0.987 | P. vulgatus WT 0.984 | [3] 1.01 | [4] 1

CCN1CCCC1CNC(=O)c1cc(S(N)(=O)=O)ccc1OC (stereo not drawn) [Sulpiride]
inactive: [1] 0.99 | Shigella flexneri 1 | Vibrio cholerae 1.01 | [2] 1.02 | P. vulgatus RND KO 0.992 | P. vulgatus WT 1.01 | [3] 1 | [4] 0.999

CNCCCC12CCC(c3ccccc31)c1ccccc12 [Maprotiline hydrochloride]
inactive: [1] 1 | Shigella flexneri 0.999 | Vibrio cholerae 0.942 | [2] 1.01 | P. vulgatus RND KO 0.947 | P. vulgatus WT 0.985 | [3] 0.997 | [4] 0.982

Oc1c(Cl)cc(Cl)c2cccnc12 [Chloroxine]
active: [1] 0.922 | Shigella flexneri 0.884 | Vibrio cholerae 0.0387 | [2] 0.652 | P. vulgatus WT 0.0729
inactive: P. vulgatus RND KO 0.32 | [3] 0.969 | [4] 0.568

C#C[C@]1(OC(C)=O)CC[C@H]2[C@@H]3CCC4=C[C@@H](OC(C)=O)CC[C@@H]4[C@H]3CC[C@@]21C [Ethynodiol diacetate]
inactive: [1] 0.971 | Shigella flexneri 0.988 | Vibrio cholerae 0.963 | [2] 0.986 | P. vulgatus RND KO 0.922 | P. vulgatus WT 0.954 | [3] 0.997 | [4] 0.941

CCN(CC)CCNC(=O)c1ccc(N)cc1 [Procainamide hydrochloride]
inactive: [1] 0.994 | Shigella flexneri 0.99 | Vibrio cholerae 0.999 | [2] 1 | P. vulgatus RND KO 1.02 | P. vulgatus WT 1.03 | [3] 1 | [4] 1

CCCCC[C@H](O)/C=C/[C@H]1[C@H](O)CC(=O)[C@@H]1CCCCCCC(=O)O [Alprostadil]
inactive: [1] 0.992 | Shigella flexneri 0.989 | Vibrio cholerae 0.99 | [2] 0.999 | P. vulgatus RND KO 0.994 | P. vulgatus WT 1.01 | [3] 1 | [4] 1.01

O=c1n(CCCN2CCN(c3cccc(Cl)c3)CC2)nc2ccccn12 [Trazodone hydrochloride]
inactive: [1] 0.992 | Shigella flexneri 0.991 | Vibrio cholerae 0.957 | [2] 0.984 | P. vulgatus RND KO 0.993 | P. vulgatus WT 1.01 | [3] 1 | [4] 0.964

COc1ccccc1OCCNCC(O)COc1cccc2[nH]c3ccccc3c12 (stereo not drawn) [Carvedilol]
inactive: [1] 1.02 | Shigella flexneri 1 | Vibrio cholerae 0.994 | [2] 0.997 | P. vulgatus RND KO 0.995 | P. vulgatus WT 0.989 | [3] 0.994 | [4] 0.944

CC1=Nc2ccc(Cl)cc2S(=O)(=O)N1 [Diazoxide]
inactive: [1] 1.01 | Shigella flexneri 1.03 | Vibrio cholerae 1.02 | [2] 0.999 | P. vulgatus RND KO 1.04 | P. vulgatus WT 1.01 | [3] 1.01 | [4] 0.989

CCOCCn1c(N2CCCN(C)CC2)nc2ccccc21 [Emedastine difumarate]
inactive: [1] 0.995 | Shigella flexneri 0.997 | Vibrio cholerae 0.992 | [2] 0.996 | P. vulgatus RND KO 1.03 | P. vulgatus WT 1.05 | [3] 1 | [4] 0.989

COc1ccccc1N1CCN(CCCCNC(=O)c2ccc3ccccc3c2)CC1
active: Vibrio cholerae 0.0446
inactive: [1] 1.01 | Shigella flexneri 1.03 | [2] 0.978 | P. vulgatus RND KO 1.02 | P. vulgatus WT 1.08 | [3] 0.985 | [4] 0.753
